Screening data deposited in PubChem BioAssay by several laboratories.
MEKK2mut PB1 HTS: signal of MEK5 binding to mutant human MEKK2 PB1 domain. bead flow cytometry, Alexa488-MEK5 binding to MEKK2 mutant. percent response, % at 10 µM. hit rate 0.35% among 290,000. AID 1530; in the data active = percent response above about 24%, passing the limit was not always enough
MEKK3 PB1 HTS: MEKK3-MEK5 PB1 interaction, increase or decrease; Q99759; bead-based flow cytometry, Alexa488-MEK5 binding to MEKK3; actives lie on both sides; 0 = blocked by unlabeled MEK5, 100 = vehicle; binding response (% of control), % at 10 µM; hit rate 1.4% among 290,000;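 active = binding response more than 3 SD above or below the average of its plate-row segment, actives on both sides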;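 also: Alexa488 bead fluorescence after subtracting the streptavidin-only scavenger bead signal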
CHT inh: inhibitors of human choline transporter CHT. Q9GZV3. CHT-expressing cells, membrane potential dye, choline response; hits give low values. B-score at 10 µM. hit rate 0.86% among 310,000. AID 488975;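 active = B-score over 3 SD under the library average, and starting fluorescence ratio not unusually high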;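 also: choline stimulus applied at its EC90 after an EC20 pre-addition; B-score computed on integrated fluorescence ratio after choline addition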
Target sequence (Q9GZV3 whole entry, looked up): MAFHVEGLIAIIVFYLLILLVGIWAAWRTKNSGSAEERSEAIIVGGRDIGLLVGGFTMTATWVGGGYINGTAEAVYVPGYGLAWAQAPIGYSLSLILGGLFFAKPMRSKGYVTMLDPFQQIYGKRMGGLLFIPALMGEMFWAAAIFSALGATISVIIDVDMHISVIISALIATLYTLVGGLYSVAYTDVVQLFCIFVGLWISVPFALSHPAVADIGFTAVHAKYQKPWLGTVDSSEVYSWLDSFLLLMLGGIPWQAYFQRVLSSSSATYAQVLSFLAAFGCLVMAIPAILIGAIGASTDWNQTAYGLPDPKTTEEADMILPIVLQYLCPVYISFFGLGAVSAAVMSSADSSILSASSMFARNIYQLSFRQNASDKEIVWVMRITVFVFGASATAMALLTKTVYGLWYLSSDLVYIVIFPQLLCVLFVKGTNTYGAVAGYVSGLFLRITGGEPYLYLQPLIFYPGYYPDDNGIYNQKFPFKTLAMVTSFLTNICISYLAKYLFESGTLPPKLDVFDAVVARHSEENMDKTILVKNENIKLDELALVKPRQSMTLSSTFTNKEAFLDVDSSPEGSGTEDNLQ
CHT allo act: allosterically activates the human high affinity choline transporter; Q9GZV3; CHT-expressing cells, membrane potential dye, choline EC20; hits give high values; LV-AA mutant CHT in HEK293 cells; B-score at 10 µM; hit rate 0.49% among 310,000; AID 488977;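 active = initial fluorescence not abnormally high and integrated response B-score, plate-corrected, over 3 SD above library mean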
SUMO Mot1 rescue: blocks SUMOylation pathway, rescuing yeast Mot1-301 growth; S. cerevisiae Mot1-301 growth rescue, ATP luminescence, 38.5C; percent above DMSO median, 100 means doubled; growth rescue, % at 18.8 µM; hit rate 1% among 320,000; AID 2716;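 active = every valid replicate shows activation above 250% relative to neutral control wells; inactive = the rest, any valid replicate at or below 250%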
MEKK2wt PB1 HTS: raises or lowers MEK5 binding to wildtype human MEKK2 PB1 domain | bead flow cytometry, Alexa488-MEK5 binding to MEKK2 WT; actives lie on both sides | binding response (% of control), % at 10 µM | hit rate 1.1% among 290,000 | AID 1531 | Q9Y2U5; in the data active = binding response below about 67% or above about 130%
MEKK2wt confirm: raises or lowers MEK5 binding to wildtype human MEKK2, retest; binding response (% of control), % at 10 µM; bead flow cytometry, Alexa488-MEK5 binding to MEKK2 WT; actives lie on both sides; hit rate 2.4% among 5,900; shares compounds with MEKK3 PB1 HTS; in the data active = binding response below about 16% or above about 210%; inactive = in between
MEKK2mut confirm: signal of MEK5 binding to mutant human MEKK2, retest | bead flow cytometry, Alexa488-MEK5 binding to MEKK2 mutant | percent response, % at 10 µM | shares compounds with MEKK3 PB1 HTS | hit rate 2% among 5,900 | AID 1893; in the data active = percent response mostly above about 71%, no sharp cut-off; inactive = mostly below about 38%;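 also: higher means compound restores mutant binding toward wildtype level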
MEKK3-MEK5 inh: MEKK3-MEK5 PB1 inhibition, single concentration confirmation. binding response (% of control), % at 10 µM. hit rate 1.8% among 5,900. shares compounds with MEKK3 PB1 HTS. bead flow cytometry, Alexa488-MEK5 binding to MEKK3; hits give low values. AID 1894;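 active = binding response below 72% of control, or above a set upper limit, though filed actives all read lower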;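 also: lower values mean stronger disruption of MEK5 binding to MEKK3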
Each line names hits and unclear results; the compound was inactive in the other large screens (follow-up assays come after a bar, where shown); [ ] = remark or other dose. Sampled rows, rich in hits. Any-hit rate of the full collection: about 4.1%.

CC(C)C(=O)NNC(=O)CSc1nc(C2CCCCC2)nc2ccccc12	MEKK3 PB1 HTS 140.0 | MEKK2wt confirm inactive | MEKK2mut confirm inactive | MEKK3-MEK5 inh inactive
O=C(O)C1C2C=CC(C2)C1C(=O)Nc1ccc(Cl)c(Cl)c1 (centres undefined)	MEKK2mut PB1 HTS 26 | MEKK2wt confirm inactive | MEKK2mut confirm inactive | MEKK3-MEK5 inh inactive
O=S(=O)(NC1CC2CCC1C2)c1ccc2c(c1)OCCO2 (centres undefined)	MEKK3 PB1 HTS 2.0[inhibitor], MEKK2wt PB1 HTS 3.0[inhibitor] | MEKK2wt confirm inactive | MEKK2mut confirm inactive | MEKK3-MEK5 inh inactive
CC1(C)CC(=O)C(C(O)c2cccc([N+](=O)[O-])c2)C(C)(C)N1 (centres undefined)	MEKK2mut PB1 HTS 25.0 | MEKK2wt confirm inactive | MEKK2mut confirm inactive | MEKK3-MEK5 inh inactive
COc1ccc(CN(C2CCCCC2C)S(=O)(=O)c2ccc(S(=O)(=O)N(C)C)cc2)cc1OC (centres undefined)	MEKK3 PB1 HTS 137.0 | MEKK2wt confirm inactive | MEKK2mut confirm inactive | MEKK3-MEK5 inh inactive
COc1ccc(OC)c(Nc2nc(NCCO)c3ccccc3n2)c1	none
COc1cc(C(=O)NCCN2CCCC2)cc(OC)c1OC	none
CCC1CCCCN1CCCNC(=O)c1ccc2c(c1)N(Cc1c(F)cccc1Cl)C(=O)CS2 (centres undefined)	CHT inh -5.38
Cc1ccc2oc(=O)n(CCCOc3ccccc3)c2c1	MEKK3 PB1 HTS 125 | MEKK2wt confirm inactive | MEKK2mut confirm inactive | MEKK3-MEK5 inh inactive
Cc1ccc(NC(=O)c2ccco2)c(NC(=O)c2ccccc2)c1	MEKK3 PB1 HTS 0.0[inhibitor], MEKK2wt PB1 HTS -12[inhibitor]
O=C(Cc1c(Cl)cccc1Cl)NC1=NCCS1	none
CCOc1ccc(CN(C)CC(=O)NNC(=O)c2ccc(Cl)cc2)cc1OC	MEKK3 PB1 HTS 128 | MEKK2wt confirm inactive | MEKK2mut confirm inactive | MEKK3-MEK5 inh inactive
Cn1c(-c2ccc(C(C)(C)C)cc2)n[nH]c1=S	MEKK3 PB1 HTS 81.0[inhibitor] | MEKK2wt confirm inactive | MEKK2mut confirm inactive | MEKK3-MEK5 inh inactive
CCOc1ncccc1C(=O)NNC(=O)c1ccc(NS(=O)(=O)c2cccs2)cc1	none (no result: MEKK2mut PB1 HTS, MEKK3 PB1 HTS, MEKK2wt PB1 HTS)
CCOC(=O)CC(=O)CSc1nccc(-c2cccnc2)n1	MEKK3 PB1 HTS 43[inhibitor] | MEKK2wt confirm inactive | MEKK2mut confirm inactive | MEKK3-MEK5 inh inactive
COc1ccc(-c2cc3cc4c(cc3cn2)OCO4)cc1	none (no result: MEKK2mut PB1 HTS, MEKK3 PB1 HTS, CHT inh, CHT allo act, MEKK2wt PB1 HTS)
CCOC(=O)C1=NN(C(C)=O)C2(CC(=O)N(c3cccc(C)c3)C2=O)C1 (centres undefined)	MEKK3 PB1 HTS 139.0 | MEKK2wt confirm inactive | MEKK2mut confirm inactive | MEKK3-MEK5 inh inactive
O=C(Nc1sc2c(c1C(=O)O)CCC2)c1ccccc1	none
O=C1CC(N2CCN(c3ccc(F)cc3)CC2)C(=O)N1c1ccc2c(c1)OCO2 (centres undefined)	MEKK3 PB1 HTS 2.0[inhibitor], MEKK2wt PB1 HTS 1.0[inhibitor] | MEKK2wt confirm inactive | MEKK2mut confirm inactive | MEKK3-MEK5 inh inactive
CCC(=O)N/C(=N/c1nc(C)cc(C)n1)Nc1ccccc1	none
COC(=O)C1=C(C)N(CCCC(=O)O)C(=O)NC1c1ccccc1Cl (centres undefined)	none
Cc1ccc2oc(=O)n(CC(=O)OCCC(C)C)c2c1	MEKK3 PB1 HTS 74[inhibitor] | MEKK2wt confirm inactive | MEKK2mut confirm inactive | MEKK3-MEK5 inh inactive
CCOC(=O)N1CCN(c2c(N3CCN(c4ccccc4F)CC3)c(=O)c2=O)CC1	MEKK3 PB1 HTS 72[inhibitor] | MEKK2wt confirm inactive | MEKK2mut confirm inactive | MEKK3-MEK5 inh 70
COc1ccc(C)cc1Nc1n[n+](-c2ccccc2)c(-c2c(OC)ccc3ccccc23)s1	none (no result: MEKK2mut PB1 HTS, MEKK3 PB1 HTS, MEKK2wt PB1 HTS)
CCOC(=O)c1c(N)sc2c1CCN(CCc1ccccc1)C2	CHT allo act 8.06
Cc1ccc(Sc2nc(C)cc(C)c2S(C)(=O)=O)cc1	MEKK3 PB1 HTS 82.0[inhibitor] | MEKK2wt confirm inactive | MEKK2mut confirm inactive | MEKK3-MEK5 inh inactive
COc1ccc(CC(=O)OCC(=O)Nc2cccc(Cl)c2)cc1	none
O=C(NNC(=O)c1ccc(-c2ccccc2)cc1)Nc1ccc(F)cc1F	none
CC(C)C(c1nnnn1Cc1ccc(F)cc1)N1CCN(C2CCCC2)CC1 (centres undefined)	none
CCc1cccc(NC(=O)C2CC2c2ccccc2)c1 (centres undefined)	none
CCOC(=O)N1CCC(NC(=O)C2=CCN(S(=O)(=O)c3ccc(OC)cc3)CC2)CC1	MEKK3 PB1 HTS 128 | MEKK2wt confirm inactive | MEKK2mut confirm inactive | MEKK3-MEK5 inh inactive
Cc1ccc(N=Nc2cc(C)ccc2O)c(C)c1	MEKK3 PB1 HTS 5.0[inhibitor], MEKK2wt PB1 HTS 8.0[inhibitor] | MEKK2wt confirm inactive | MEKK2mut confirm inactive | MEKK3-MEK5 inh inactive
COc1ccc(-c2csc(NC(=O)COC(=O)c3ccco3)n2)cc1	MEKK3 PB1 HTS 138 | MEKK2wt confirm inactive | MEKK2mut confirm inactive | MEKK3-MEK5 inh inactive
CCn1c(SCC(=O)NCCc2ccccc2)nc2sc3c(c2c1=O)CCN(C)C3	none
O=C(c1cc(-c2ccco2)nc2ccccc12)N1CCCC(C(F)(F)F)C1 (centres undefined)	none (no result: MEKK2mut PB1 HTS, MEKK3 PB1 HTS, CHT inh, CHT allo act, MEKK2wt PB1 HTS)
CC(/C=N/NC(=O)CSc1n[nH]c(=O)[nH]c1=O)=C\c1ccccc1	none
Cn1c(NCCCO)nc2ccccc21	none
CCOC(=O)C1(CCCc2ccccc2)CCN(C(=O)CCc2cnn(C)c2)CC1	none
